# Sampled rows, rich in hits. Any-hit rate of the full collection: about 1.9%.
# LYPLA1 inh: LYPLA1 inhibitors, primary screen, counter-screen for PME1 inhibitor project, biochemical, fluorescence polarization, FP-Rh probe ABPP; recombinant LYPLA1; Acyl-protein thioesterase 1 (Homo sapiens), O75608; actives 0.16% (n = 320,000); inhibition, % at 5.9 µM;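 active = inhibition above the mean of all tested compounds plus 3 SD, set per campaign, cut at about 14% in these data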;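 note: inhibitors block serine hydrolase probe labeling of LYPLA1 so polarization falls; 0% = enzyme with DMSO and 100% = wells lacking LYPLA1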
# Target sequence (O75608 whole entry, looked up): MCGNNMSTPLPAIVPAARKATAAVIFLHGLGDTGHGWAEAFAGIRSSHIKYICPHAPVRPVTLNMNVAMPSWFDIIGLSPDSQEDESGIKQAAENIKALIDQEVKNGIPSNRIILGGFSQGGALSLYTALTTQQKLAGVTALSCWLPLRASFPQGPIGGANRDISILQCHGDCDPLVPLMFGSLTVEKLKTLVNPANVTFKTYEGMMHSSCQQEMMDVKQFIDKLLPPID
# LYPLA2 inh: LYPLA2 inhibitors, primary screen, counter-screen for PME1 inhibitor project, biochemical, fluorescence polarization, FP-Rh probe ABPP. actives 0.38% (n = 320,000). recombinant LYPLA2. Acyl-protein thioesterase 2 (Homo sapiens), O95372. AID 2177, 2009. inhibition, % at 5.9 µM;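 active = inhibition above the screen-wide mean plus 3 SD, limit set per campaign, cut at about 26% in these data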;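 note: 0% = LYPLA2 with DMSO and 100% = wells lacking LYPLA2 enzyme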
# Fam108B inh: mouse Fam108B serine hydrolase inhibitors, primary screen, counter-screen for RBBP9 inhibitor project, biochemical, fluorescence polarization | recombinant Fam108B, FP-Rh probe fluorescence polarization | inhibition, % at 9.51 µM | actives 0.33% (n = 300,000) | AID 1947, 2009;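 active = inhibition above the screen mean inhibition plus 3 SD, computed separately per campaign, cut at about 18% in these data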;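 note: inhibitors lower polarization as less probe binds the enzyme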
# PREPL inhibitor: PREPL enzyme inhibitors, primary screen, biochemical, fluorescence polarization. Prolyl endopeptidase-like (Homo sapiens), Q4J6C6. recombinant PREPL, fluorescence polarization activity-based probe. inhibition, % at 5.96 µM. actives 0.68% (n = 320,000). AID 2751, 2010; in the data active = inhibition above about 43%;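 note: 0% = enzyme with DMSO and 100% = wells lacking enzyme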
# GSTO1 counter: inhibitors of recombinant GSTO1, primary screen, counter-screen for RBBP9 inhibitor project, biochemical, fluorescence polarization. Glutathione S-transferase omega-1 (Homo sapiens), P78417. activity-based probe fluorescence polarization. inhibition, % at 5.96 µM. actives 1.1% (n = 300,000);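 active = inhibition above the campaign mean inhibition plus 3 SD, cut at about 35% in these data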;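 note: 0% = GSTO1-1 with DMSO and 100% = wells lacking GSTO1-1 enzyme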
# PME-1 primary: PME-1 inhibitors via competitive probe labeling, primary screen, biochemical, fluorescence polarization, FP-Rh probe, HTS; recombinant PME-1; AID 2130, 2009; Protein phosphatase methylesterase 1 (Homo sapiens), Q9Y570; inhibition, % at 5.9 µM; actives 0.53% (n = 320,000);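 active = inhibition above the campaign mean of all compounds plus 3 SD, cut at about 26% in these data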;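 note: competitive labeling of PME-1 active site by serine hydrolase directed probe; 0% = PME-1 with DMSO and 100% = wells lacking PME-1 enzyme; inhibitors block probe labeling so polarization falls and inhibition rises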
# Target sequence (Q9Y570 whole entry, looked up): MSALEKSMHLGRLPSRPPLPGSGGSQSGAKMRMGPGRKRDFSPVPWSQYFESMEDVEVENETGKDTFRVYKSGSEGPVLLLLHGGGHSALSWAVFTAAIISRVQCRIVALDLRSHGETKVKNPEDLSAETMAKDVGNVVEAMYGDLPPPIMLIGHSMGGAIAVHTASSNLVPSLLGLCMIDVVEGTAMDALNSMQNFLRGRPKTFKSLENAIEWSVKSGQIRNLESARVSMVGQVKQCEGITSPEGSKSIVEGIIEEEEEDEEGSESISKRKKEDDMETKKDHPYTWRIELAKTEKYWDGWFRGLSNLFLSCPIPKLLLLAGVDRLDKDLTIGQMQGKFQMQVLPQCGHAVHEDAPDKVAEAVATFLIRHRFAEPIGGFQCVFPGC
# Fam108b confirm: mouse Fam108b serine hydrolase inhibitors, confirmation, counter-screen for RBBP9 inhibitor project, biochemical, fluorescence polarization, triplicate; shares compounds with Fam108B inh; recombinant Fam108b, FP-Rh probe fluorescence polarization; inhibition, % at 9.51 µM; actives 44% (n = 930); AID 1978, 2009;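 active = inhibition above a limit from the primary screen, the mean over all compounds plus 3 SD, cut at about 19% in these data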;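 note: 0% = median of active Fam108b wells and 100% = catalytically dead S170A mutant; inhibitors free the probe so polarization falls as inhibition rises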
# Fam108b inh: inhibition of mouse Fam108b by HTS hits, late-stage follow-up, biochemical, gel-based ABPP, soluble recombinant form; AID 588649, 2011; inhibition, % at 20 µM; shares compounds with Fam108B inh; fluorophosphonate probe; actives 44% (n = 260); in the data active = inhibition above about 40%
# Starred values were filed as active, the others as inactive; . = no result given.
SMILES,LYPLA1 inh,LYPLA2 inh,Fam108B inh,PREPL inhibitor,GSTO1 counter,PME-1 primary,Fam108b confirm,others
O=C(Nc1cccc2ncccc12)c1ccc(F)cc1,-2,4,5,5,2,-4,.,
Cc1[nH]c2c(C)cccc2c1CCNC(=O)c1ccc2c(c1[N+](=O)[O-])C(=O)c1ccccc1C2=O,-3,8,23*,26,21,31*,30*,Fam108b inh=60*
Cc1nn(CC(=O)OCC(=O)c2ccc(OC(F)F)cc2)c(C)c1[N+](=O)[O-],7,10,.,16,.,-1,.,
Cc1cc(Cl)ccc1OCC(=O)Nc1ccncc1,2,4,4,1,-7,-17,.,
O=C1C2=C(Nc3ccccc3SC2c2ccco2)c2ccccc21 (stereo not given),-5,8,31*,8,-22,29*,9,
CCOC(=O)c1c(NC(=O)Nc2ccccc2)sc(C)c1C,-7,-3,22*,8,22,21,6,
O=C(Nc1cccc(Cl)c1)Nc1sccc1-c1nc2ccccc2s1,-22,-30,27*,14,-50,3,20*,
O=[N+]([O-])c1ccc(N/N=C/c2cccc(O)c2O)cc1,-11,-7,19*,25,22,33*,93*,
NC(=O)C1CCN(C(=O)C2CC(=O)N(c3ccc4c(c3)OCCO4)C2)CC1 (stereo not given),2,2,.,9,.,3,.,
O=C(O)C(S)C(S)C(=O)O (stereo not given),-6,5,21*,-2,64*,-4,13,
Cc1ccc2ccc[n+](Cc3ccccc3)c2c1,-4,4,-1,5,-1,-3,.,
CN(C)c1ccc(/C=N/N2C(=S)SC(C)(C)C2N(O)C(=O)Nc2ccc([N+](=O)[O-])cc2)cc1 (stereo not given),-3,4,33*,3,0,5,100*,
COc1cc(/C=N/NC(=O)c2cc3c(ccc4ccccc43)o2)cc(OC)c1O,-2,3,27*,23,-1,34*,20*,
O=C(CSc1ccc(-c2ccco2)nn1)NCc1ccccc1Cl,6,11,22*,5,5,17,6,
Oc1ccc(C=NNc2ccnc3cc(Cl)ccc23)cc1O,.,.,.,.,.,.,.,Fam108b inh=85*
Nc1ccc(N=Nc2ccccc2)c2ccccc12,-1,6,9,20,5,11,.,
CCN(CC)c1ccc(/C=N/NC(=O)c2ccc3nc[nH]c3c2)c(O)c1,-5,-7,22*,33,-24,-3,7,
CC(C)(C)c1ccc(CN2N=Nc3ccccc3S2(=O)=O)cc1,2,4,-3,15,0,3,.,
COc1ccccc1NC(=O)N1CCc2[nH]c3ccc(F)cc3c2C1,-2,-1,21*,29,4,6,-6,
COc1cccc(/C=C/C(=O)OCC(=O)Nc2cccc(S(=O)(=O)N(C)C)c2)c1,-6,-2,-5,-8,-11,1,.,
Cc1ccc(S(=O)(=O)/N=C2/NC(=O)/C(=C/c3cc([N+](=O)[O-])ccc3O)S2)cc1,0,1,18*,16,-111,-18,21*,
Cc1ccc(NS(=O)(=O)c2cc([N+](=O)[O-])ccc2NNC(=S)Nc2cc(C)ccc2C)c(C)c1,-13,4,27*,13,-11,23,-16,
Cc1cc(Cl)nc(Cl)c1C(=O)NCc1ccc(Cl)cc1,1,14,1,12,4,3,.,
CSc1ccc(CN(C)C(=O)C2CCN(C(=O)Nc3ccccc3)CC2)cc1,2,4,.,10,.,2,.,
CSc1cnc2c(=O)n(C)c(=O)[nH]c2n1,-2,-11,-2,9,5,4,.,
SMILES,LYPLA1 inh,LYPLA2 inh,Fam108B inh,PREPL inhibitor,GSTO1 counter,PME-1 primary,Fam108b confirm,others
Cc1ccc(S(=O)(=O)Nc2cc(Cl)ccc2-n2cncn2)cc1,2,7,.,11,.,1,.,
Cc1ccccc1C(=O)Nn1c(C)ccc1C,0,6,-3,7,-1,6,.,
Cc1ccccc1-c1cc(C(=O)NCc2ccc(OC(F)(F)F)cc2)n(CC2CC(c3cccnc3)=NO2)n1 (stereo not given),.,.,.,2,.,.,.,
Nc1c(S(=O)(=O)c2cccc(Cl)c2)c2nc3ccccc3nc2n1N=Cc1ccc(O)c(O)c1,.,.,.,.,.,.,.,Fam108b inh=80*
N#CC/C(N)=N/Nc1nc2ccccc2nc1Cc1ccccc1,-10,10,46*,35,-20,33*,24*,
COc1ccc(NC(=S)NNc2ccc([N+](=O)[O-])cc2S(=O)(=O)Nc2ccc(C)cc2C)cc1,-10,-4,32*,5,1,22,11,
CCc1ccc(CN(C)C(=O)c2cc(COc3cc(C)c(Cl)c(C)c3)on2)nc1,1,7,-2,-7,6,-1,.,
CC(C)(C)c1[nH]nc2c1C(c1ccc(OC(=O)c3ccco3)cc1)C(C#N)=C(N)O2 (stereo not given),-4,-6,1,71*,-3,-6,.,
O=[N+]([O-])c1cccc(N/N=C/c2cccc3ccccc23)c1,-2,17,26*,36,4,25,23*,
Cc1ccccc1NC(=O)Cn1nnc2sc3c(c2c1=O)CC(C)(C)OC3,-2,22,1,4,6,-2,.,
CSc1nc(NCCOCCO)c2sc3nc(-c4ccco4)c4c(c3c2n1)CCC4,-12,-11,29*,5,21,-5,5,
O=C(Nc1ccc(N2CCCC2)c(S(=O)(=O)Nc2cccc(C(F)(F)F)c2)c1)c1cccs1,-9,-5,21*,4,-8,8,33*,Fam108b inh=85*
O=C(OCc1ccc(Br)cc1)c1cccc(S(=O)(=O)N2CCCC2)c1,2,-4,1,-2,-8,3,.,
CC(C)c1ccc(CN(C)C(=O)c2ccc(S(=O)(=O)NCc3ccco3)cc2)cc1,0,9,.,20,.,9,.,
Cc1cc(C)c2c(c1)NC(C(=O)O)C1CC=CC21 (stereo not given),-1,6,21*,25,18,5,14,
CN(C)c1ccc(C=NN2C(=S)SC(C)(C)C2N(O)C(=O)Nc2ccc([N+](=O)[O-])cc2)cc1 (stereo not given),.,.,.,.,.,.,.,Fam108b inh=95*
CC(C)Oc1ccc(CCC(=O)N/N=C/c2ccc3c(c2)OCO3)cc1,-1,8,25*,38,25,41*,0,
